In the supplement of paper PMC6555819 one finds PBM binding z-score data, which are given here for 16 sequences.

What all share (test): PBM binding z-score (relative to random genomic background probes); higher = stronger binding; sequences stand for … in GC…GCGATTGACAGCGTAGAATGAAGG
For assay [1], the system named is RARb homodimer (NR concentration 270 nM). In a few lines:
(§1)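 Regression normalization was applied to scanned fluorescence from custom Agilent 4×180K protein-binding microarrays. Before scanning, arrays were incubated 1 h with ligand-free nuclear receptor dimers, and binding was detected with antibodies against each partner (one per run). Binding z-scores use the random background probes as reference.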

Assay [2] relates to RARg:RXRa (NR concentration 270 nM, RXRa partner concentration 90 nM). In a few lines:
as §1

In assay [3] the test system is RARg homodimer (NR concentration 270 nM). In a few lines: as §1
Assay [4] deals with RXRa DBDmut IVT, anti-RXR (DBD mutation: RXRa K156A/R161A, NR concentration 90 nM). The method in brief:
as §1

Assay [5] concerns RXRa homodimer (NR concentration 180 nM). The method in brief: as §1
Assay [6] has as its system THRa:RXRa (NR concentration 90 nM, RXRa partner concentration 90 nM). In a few lines: as §1
In assay [7] the test system is THRa homodimer (NR concentration 90 nM). In a few lines:
as §1

Assay [8] has as its system VDR:RXRa (NR concentration 270 nM, RXRa partner concentration 90 nM). The method in brief:
as §1

In assay [9] the test system is VDR homodimer (NR concentration 270 nM). In a few lines: as §1

As for CAAACTAGGTCACAGAGGTCAAAGGCCGTGCGTA, the PBM binding z-score in [1] turned out to be 5.17; in assay [2], 7.3; in assay [3], 7.71; in assay [4], 3.23; in assay [5], 8.06; in assay [6] it was 4.42. The PBM binding z-score came to 2.89 in [7], 8.04 in assay [8] and 6.86 in [9].

Consider TTACCAAGGTGAGCTGAGGTCGTTCATCCAACTC, for which the PBM binding z-score in [1] was determined as 1.81; in assay [2] it was 1.4; in assay [3], 0.963; in assay [4], 0.409; in [5] it was 1.3; in [6], 4.63. The PBM binding z-score in [7] turned out to be 2.3; in assay [8], 4.32; in assay [9], 2.41.

Turning to CATACTAGGTCAAGAGGTCAAAGTCCGCTTCCCG, the PBM binding z-score in assay [1] worked out at 5.69; in assay [2] it was 8.1; in [3], 7.68; in assay [4], 3.2; in assay [5], 8.08; in [6] it was 4.5. Further, the PBM binding z-score was found to be 2.62 in assay [7], 6.01 in assay [8] and 4.64 in assay [9].

Consider TCATATAGGTAAGAGGTGAAAGTCGGTGTGGTAA, for which the PBM binding z-score in [1] is 1.34; in [2], 1.19; in [3], 0.66; in [4], 1.84; in [5], 1.99; in assay [6], 1.69. The PBM binding z-score in [7] amounted to 0.894; in [8] it was 1.33; in assay [9], 0.13.

On to CTCGAAAGGTCGTGCTCGGGTGAGTATACCAAAC, for which the PBM binding z-score came to 2.72 in [1]; 5.23 in [2]; 3.77 in assay [3]; 1.4 in [4]; 4.73 in assay [5]; 3.75 in assay [6]. The PBM binding z-score in assay [7] is 0.478; in [8], 3.43; in [9], 0.996.

Turning to ATATGTAGGTTATCGAGTCATTCAGTTTGCGCAT, the PBM binding z-score in assay [1] came to 0.699; in assay [2] it was 0.829; in assay [3] it was 0.699; in assay [4], 0.829; in assay [5], 0.932; in assay [6], 0.512. The values for the PBM binding z-score in assay [7], in [8] and in assay [9] were 0.232, 1.72 and 0.932, respectively.

Take GCTTGTAGATGAAGGTTAAGAAAGACTAAGCTAA: the PBM binding z-score in assay [1] is 0.181; in assay [2] it was 0.18; in [3], 0.177; in assay [4], -0.235; in assay [5] it was 0.368; in assay [6] it was 0.351. In addition, the PBM binding z-score in assay [7] was -0.694; in assay [8], -0.396; in assay [9], -0.443.

Consider TTACCAAGGTGTGCTGAGGTCGTTGATCCAACTC, for which the PBM binding z-score in assay [1] is 1.18; in assay [2] it was 0.184; in assay [3], -0.154; in assay [4], 0.555; in [5] it was 0.725; in assay [6], 3.24. The values for the PBM binding z-score in assay [7], in assay [8] and in assay [9] were 1.77, 2.39 and 2.39, respectively.

In the case of TCTTGTAGATCAAGCAGTTTAAGAAAGCCTGAGT, the PBM binding z-score in assay [1] is -0.362; in assay [2], -0.283; in assay [3], -0.421; in assay [4], 0.644; in [5], -0.114; in [6], -0.266. The PBM binding z-score in assay [7] was -0.588; in [8], 0.549; in [9] it was -0.00897.

Turning to GCGACTGGGGCATCAGCTGGTTACCATAACTTAA, the PBM binding z-score was 0.0831 in [1]; 0.0774 in [2]; 0.0488 in assay [3]; -0.446 in [4]; -0.273 in assay [5]; -0.306 in [6]. In addition, the figures for the PBM binding z-score in assay [7], in assay [8] and in assay [9] were -0.655, -0.49 and -0.58, respectively.

Turning to CCTAGTTGGTCAAGGTCAGACACGCTATAGGTAC, the PBM binding z-score was found to be 3.62 in [1]; 3.19 in assay [2]; 3.82 in assay [3]; 1.56 in [4]; 2.73 in assay [5]; 3.34 in assay [6]. For the same sequence, the PBM binding z-score in [7] is 2.57; in assay [8] it was 2.83; in [9], 2.29.

As for GGAACGAGGGCGAAGTTGATAGCATCTGTCGACG, the PBM binding z-score is -0.341 in assay [1]; 0.0412 in assay [2]; 0.2 in assay [3]; 1.17 in [4]; 0.297 in [5]; -0.192 in [6]. Further, the PBM binding z-score is -0.526 in assay [7], -0.285 in [8] and 0.152 in assay [9].

On to TCGAGTAGGTTAGTCGAGGCATTCAGCCAACATA, for which the PBM binding z-score is -0.449 in [1]; -0.298 in assay [2]; -0.249 in assay [3]; -0.0873 in assay [4]; -0.032 in assay [5]; 0.444 in assay [6]. Moreover, the PBM binding z-score is -0.612 in assay [7], -0.258 in assay [8] and -0.393 in [9].

CCTACTGGGCCAAAAAGGACATTGATGCCGATAA: the PBM binding z-score was 0.641 in assay [1]; 0.266 in assay [2]; 0.586 in assay [3]; -0.359 in [4]; -0.202 in assay [5]; 0.101 in assay [6]. Further, the values for the PBM binding z-score in assay [7], in assay [8] and in assay [9] were -0.447, 0.106 and 0.158, respectively.

Take TTACCAAGGTGAAGGTCGTCGATCCCTCTGTAGA: the PBM binding z-score in [1] is 1.78; in assay [2], 1.59; in assay [3] it was 1.7; in [4] it was -0.188; in assay [5], 2.12; in assay [6], 2.36. For the same sequence, the values for the PBM binding z-score in assay [7], in assay [8] and in [9] were 0.653, 1.09 and -0.137, respectively.

Turning to TTACCAAGGTGAGCTGAGGTCGATGATCCAACTC, the PBM binding z-score is 1.56 in assay [1]; 1.03 in assay [2]; 1.05 in assay [3]; -0.52 in [4]; 1.06 in [5]; 4.48 in assay [6]. In addition, the PBM binding z-score in assay [7] was determined as 1.6; in assay [8], 2.51; in assay [9] it was 0.355.
